Measured values published in PubChem BioAssay (Tox21).
A number with no mark means an inactive call. Results filed as inconclusive are left out. Entries that show only a call come without a potency. Active and inactive are the calls of the source. Unless noted, calls follow the shape of the full dose curve.

What was measured:
[1] = Nuclear factor erythroid 2-related factor 2/antioxidant responsive element (Nrf2/ARE) small molecule agonists: luciferase reporter gene qHTS assay in human keratinocytes (AID 1919969); also: nearly all actives have a fitted effect of over 35% in size; also: potency is read from the fitted curve at half-maximal effect
[2] = target: Gonadotropin-releasing hormone receptor (Homo sapiens) (UniProt P30968); assay: Human gonadotropin-releasing hormone receptor (GnRHR) small molecule agonists, calcium flux assay in GnRHR-HEK293 cells (AID 1920063); also: nearly all actives have a fitted effect of over 35% in size
Chain of Gonadotropin-releasing hormone receptor (Homo sapiens) (P30968 whole entry, looked up): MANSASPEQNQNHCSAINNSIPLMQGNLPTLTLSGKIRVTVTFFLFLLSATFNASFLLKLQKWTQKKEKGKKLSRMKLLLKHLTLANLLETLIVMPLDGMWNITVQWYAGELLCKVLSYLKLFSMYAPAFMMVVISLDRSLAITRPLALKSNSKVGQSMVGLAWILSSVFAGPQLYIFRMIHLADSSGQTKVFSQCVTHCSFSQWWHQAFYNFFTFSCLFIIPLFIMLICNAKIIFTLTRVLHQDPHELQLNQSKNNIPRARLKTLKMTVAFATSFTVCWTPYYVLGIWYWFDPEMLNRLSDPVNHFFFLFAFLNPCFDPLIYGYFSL
How it was run: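 We seeded human GnRHR-expressing HEK293 cells for 18 hours, loaded them with calcium dye for an hour at 37 C, added test compounds, and recorded fluorescence intensity kinetically for three minutes.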

[3] = target: KiSS-1 receptor (Homo sapiens) (UniProt Q969F8); assay: Human kisspeptin (KISS1R) small molecule agonists, calcium flux assay in KISS1R-HEK293 cells (AID 1920064; active = well fitted activation curve with a large enough effect in the repeat runs)
Chain of KiSS-1 receptor (Homo sapiens) (Q969F8 whole entry, looked up): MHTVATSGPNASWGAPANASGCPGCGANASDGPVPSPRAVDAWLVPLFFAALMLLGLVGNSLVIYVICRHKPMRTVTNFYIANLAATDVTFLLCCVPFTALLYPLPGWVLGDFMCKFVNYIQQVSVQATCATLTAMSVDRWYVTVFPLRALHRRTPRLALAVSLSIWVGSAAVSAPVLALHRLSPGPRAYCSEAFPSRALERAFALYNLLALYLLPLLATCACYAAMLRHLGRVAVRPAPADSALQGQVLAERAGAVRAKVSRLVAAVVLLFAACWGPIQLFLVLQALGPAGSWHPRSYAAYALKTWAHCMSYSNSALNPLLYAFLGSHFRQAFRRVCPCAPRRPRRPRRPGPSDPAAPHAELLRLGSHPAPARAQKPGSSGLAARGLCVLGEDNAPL
How it was run: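 Kinetic calcium assay, 1 s sampling over 3 min at Ex/Em 480/540, in HEK293 cells engineered with human KISS1R; compounds delivered in DMSO after 1 h dye loading.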

[4] = G protein-coupled receptor (GPCR) small molecule agonists, calcium flux assay: HEK293 wild type cell line counter screen (AID 1920065)
How it was run: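 Calcium-sensitive dye, loaded 1 h at 37 C into cells cultured 18 h, reports compound-evoked calcium release as fluorescence (Ex/Em 480/540), measured over 3 min. Agonist mode; 15-point titrations, triplicate.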

[5] = p53 small molecule agonists, cell-based qHTS assay with human liver microsomes (AID 1963577);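 also: p53 response element beta-lactamase reporter cells with liver microsomes plus NADPH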
How it was run: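 p53RE-bla cells; 5 h settle, 37 C/5% CO2; cpd + HLM 0.5 mg/mL + NADPH 0.5 mg/mL (final); 16 h 37 C; LiveBLAzer 2 h RT dark; fluorescence readout.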

[6] = p53 small molecule agonists, cell-based qHTS assay with rat liver microsomes (AID 1963578)
How it was run: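 Rat liver microsome activation: microsomes 0.5 mg/mL, NADPH 0.5 mg/mL final; p53RE-bla cells, 16 h 37 C; LiveBLAzer readout, 2 h RT dark.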

[7] = p53 small molecule agonists, cell-based qHTS assay with human liver microsomes: qHTS cell viability counter screen (AID 1963579); also: nearly all actives have a fitted effect of over 45% in size
How it was run: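 Luminescent CellTiter-Glo read-out, 30 min at room temperature, gauged cytotoxicity in p53RE-bla cells exposed 16 h at 37 C to DMSO-dissolved compounds with metabolic activation by human liver microsomes and NADPH, each 0.5 mg/mL final.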

[8] = p53 small molecule agonists, cell-based qHTS assay with rat liver microsomes: qHTS cell viability counter screen (AID 1963580); also: nearly all actives have a fitted effect of over 45% in size
How it was run: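 HCT-116 p53RE-bla, 4,000 cells/well, 5 h pre-incubation; cpd + rat liver microsomes 0.5 mg/mL + NADPH 0.5 mg/mL (final); 16 h, 37 C; CellTiter-Glo, 30 min RT; luminescence.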

[9] = p53 small molecule agonists, cell-based qHTS assay: qHTS cell viability counter screen (AID 1963581); also: nearly all actives have a fitted effect of over 45% in size
How it was run: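 Following 5 h attachment, HCT-116 p53RE-bla cells took up compound for 16 h at 37 C; the reporter was read with B/G FRET substrate (2 h RT), and viability then via CellTiter-Glo ATP luminescence.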

[10] = p53 small molecule agonists, cell-based qHTS assay (AID 1963582; active = well fitted activation curve with a large enough effect in the signal ratio in the repeat runs, not every such curve was filed as active; the % refers to the signal ratio)
How it was run: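 In this cell-based concentration-response screen, a p53 response element drives beta-lactamase; cells received DMSO-borne compounds after 5 h culture and were incubated a further 16 h before FRET substrate development.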

[11] = target: 5-hydroxytryptamine receptor 2A (Homo sapiens) (UniProt P28223); assay: 5-hydroxytryptamine receptor 2A (HTR2A) small molecule agonists, cell-based qHTS assay (AID 1963587); also: nearly all actives have a fitted effect of over 30% in size
Chain of 5-hydroxytryptamine receptor 2A (Homo sapiens) (P28223 whole entry, looked up): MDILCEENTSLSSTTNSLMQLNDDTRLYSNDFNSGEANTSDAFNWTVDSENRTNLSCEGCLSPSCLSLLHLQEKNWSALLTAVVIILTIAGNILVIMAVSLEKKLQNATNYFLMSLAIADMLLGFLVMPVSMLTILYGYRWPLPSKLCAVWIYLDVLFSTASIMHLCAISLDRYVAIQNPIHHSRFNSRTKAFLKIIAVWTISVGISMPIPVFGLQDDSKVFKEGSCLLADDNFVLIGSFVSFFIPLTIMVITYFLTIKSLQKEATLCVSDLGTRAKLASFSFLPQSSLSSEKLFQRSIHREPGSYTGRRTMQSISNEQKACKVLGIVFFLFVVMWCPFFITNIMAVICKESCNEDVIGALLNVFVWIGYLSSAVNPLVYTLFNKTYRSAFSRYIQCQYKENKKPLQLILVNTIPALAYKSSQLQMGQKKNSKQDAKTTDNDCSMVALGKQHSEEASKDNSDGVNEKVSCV
How it was run: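 Kinetic calcium-flux fluorescence (2 min, 1 sec intervals) after compound addition in agonist mode. HTR2A-CHO cells were cultured 18 h, then dye-loaded 1 h at 37 C.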

[12] = target: Muscarinic acetylcholine receptor M1 (Homo sapiens) (UniProt P11229); assay: Cholinergic receptor muscarinic 1 (CHRM1) small molecule antagonists, cell-based qHTS assay (AID 1963588); also: nearly all actives have a fitted effect of over 40% in size
Chain of Muscarinic acetylcholine receptor M1 (Homo sapiens) (P11229 whole entry, looked up): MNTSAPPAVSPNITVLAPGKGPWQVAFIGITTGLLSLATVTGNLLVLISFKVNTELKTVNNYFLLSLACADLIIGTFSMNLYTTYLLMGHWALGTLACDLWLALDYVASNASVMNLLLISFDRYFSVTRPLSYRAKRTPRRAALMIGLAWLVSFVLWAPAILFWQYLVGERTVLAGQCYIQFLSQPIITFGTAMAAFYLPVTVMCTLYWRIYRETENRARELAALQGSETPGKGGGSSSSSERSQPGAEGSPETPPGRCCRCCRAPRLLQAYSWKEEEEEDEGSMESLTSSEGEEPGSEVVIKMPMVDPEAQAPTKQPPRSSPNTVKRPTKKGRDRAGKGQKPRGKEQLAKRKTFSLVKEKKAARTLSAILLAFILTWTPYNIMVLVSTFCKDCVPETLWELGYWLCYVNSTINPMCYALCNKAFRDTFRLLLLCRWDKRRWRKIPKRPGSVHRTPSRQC
How it was run: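 CHRM1-CHO calcium-flux assay, antagonist mode. Cells were seeded 18 h, dye-loaded 1 h at 37 C and given compound for 5 min at RT, then acetylcholine was added at 50nM. FDSS fluorescence was read 3 min; 15 concentrations, three runs.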

[13] = target: Muscarinic acetylcholine receptor M1 (Homo sapiens) (UniProt P11229); assay: Cholinergic receptor muscarinic 1 (CHRM1) small molecule agonists, cell-based qHTS assay (AID 1963589); also: nearly all actives have a fitted effect of over 35% in size
How it was run: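 Measures agonist-induced intracellular calcium rise. Stable human CHRM1 CHO line, 1 h dye load at 37 C, compounds from DMSO, kinetic fluorescence read.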

[14] = cAMP Responsive Elements (CRE) small molecule agonists, cell-based qHTS assay (AID 1963590)
How it was run: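 A CRE-responsive beta-lactamase reporter in HEK 293T cells was used. Treatment ran 3 h at 37 C; detection used LiveBLAzer B/G FRET substrate for 2 h at room temperature.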

[15] = cAMP Responsive Elements (CRE) small molecule antagonists, cell-based qHTS assay (AID 1963591; active = well fitted inhibition curve with a large enough effect in the signal ratio in the repeat runs, not every such curve was filed as active; the % refers to the signal ratio)
How it was run: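 HEK293T cells carrying a CRE-driven beta-lactamase reporter receive compound and NKH477 (0.25 uM final) for 3 h. Fluorescence from LiveBLAzer B/G FRET substrate is read after 2 h at room temperature.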

[16] = target: Beta-2 adrenergic receptor (Homo sapiens) (UniProt P07550); assay: Adrenergic beta2 receptor (ADRB2) small molecule antagonists, cell-based qHTS assay (AID 1963592); also: nearly all actives have a fitted effect of over 50% in size; also: potency is read from the fitted curve at half-maximal effect
Chain of Beta-2 adrenergic receptor (Homo sapiens) (P07550 whole entry, looked up): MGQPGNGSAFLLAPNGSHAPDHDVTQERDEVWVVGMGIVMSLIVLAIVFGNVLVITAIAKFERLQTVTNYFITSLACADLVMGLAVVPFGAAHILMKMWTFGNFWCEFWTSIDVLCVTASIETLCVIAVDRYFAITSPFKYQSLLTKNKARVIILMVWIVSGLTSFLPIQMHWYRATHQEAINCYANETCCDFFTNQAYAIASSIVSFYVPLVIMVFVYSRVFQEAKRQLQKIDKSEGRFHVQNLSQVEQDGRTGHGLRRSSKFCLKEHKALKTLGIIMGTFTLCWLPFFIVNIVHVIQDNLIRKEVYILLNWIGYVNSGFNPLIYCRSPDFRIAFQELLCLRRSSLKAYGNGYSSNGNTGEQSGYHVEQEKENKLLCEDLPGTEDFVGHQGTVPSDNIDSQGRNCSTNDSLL
How it was run: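 Cells (CHO, stable ADRB2 overexpression) incubated 18-20hr at 37C; compounds added from DMSO; agonist mix (1nM isoproterenol, 100uM IBMX, 25uM Ro-20-1724) added; 0.5hr RT; d2-cAMP and anti-cAMP-cryptate added; 1hr RT; 665/615 nm read.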

[17] = target: D(2) dopamine receptor (Homo sapiens) (UniProt P14416); assay: Dopamine D2 receptor (DRD2) small molecule antagonists, cell-based qHTS assay (AID 1963595; active = well fitted inhibition curve with a large enough effect in the signal ratio in the repeat runs, with a control signal flat; the % refers to the signal ratio)
Chain of D(2) dopamine receptor (Homo sapiens) (P14416 whole entry, looked up): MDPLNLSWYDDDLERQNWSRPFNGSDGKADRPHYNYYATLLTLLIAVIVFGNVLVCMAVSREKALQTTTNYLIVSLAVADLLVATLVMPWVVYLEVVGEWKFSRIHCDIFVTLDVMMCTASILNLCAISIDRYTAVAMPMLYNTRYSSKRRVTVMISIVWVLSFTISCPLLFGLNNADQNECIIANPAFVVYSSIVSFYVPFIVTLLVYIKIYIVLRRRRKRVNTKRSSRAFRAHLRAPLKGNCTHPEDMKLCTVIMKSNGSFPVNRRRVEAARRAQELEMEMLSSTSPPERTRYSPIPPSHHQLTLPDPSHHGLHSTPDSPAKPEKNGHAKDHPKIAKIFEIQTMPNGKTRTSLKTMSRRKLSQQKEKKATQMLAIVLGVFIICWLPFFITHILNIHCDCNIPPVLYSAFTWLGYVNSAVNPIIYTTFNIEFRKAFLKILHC
How it was run: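 HEK293 cells stably expressing DRD2 were preincubated with 0.1 mM Ro20-1724, then with compound for 10 min at room temperature. Cells were stimulated with 200 nM NKH477 plus 12 nM quinpirole for 30 min, and cAMP was read by HTRF.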

[18] = target: 5-hydroxytryptamine receptor 2A (Homo sapiens) (UniProt P28223); assay: 5-hydroxytryptamine receptor 2A (HTR2A) small molecule antagonists, cell-based qHTS assay (AID 1963586); also: nearly all actives have a fitted effect of over 45% in size
How it was run: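 Antagonist-mode intracellular calcium assay: DOI (4 nM) added after 5 min compound pre-incubation at room temperature to dye-loaded HTR2A-CHO cells. Fluorescence followed for 3 min, sampled every second.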

[19] = target: Beta-2 adrenergic receptor (Homo sapiens) (UniProt P07550); assay: Adrenergic beta2 receptor (ADRB2) small molecule agonists, cell-based qHTS assay (AID 1963593);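 also: CHO cells stably overexpressing human ADRB2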
How it was run: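 CHO cells stably over-expressing ADRB2 were plated overnight at 37C, then dosed with compounds plus a stimulation mix containing 100uM IBMX and 25uM Ro-20-1724 for 0.5hr at room temperature. cAMP was measured by HTRF competition, 1hr.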

[20] = target: D(2) dopamine receptor (Homo sapiens) (UniProt P14416); assay: Dopamine D2 receptor (DRD2) small molecule agonists, cell-based qHTS assay (AID 1963594); also: nearly all actives have a fitted effect of over 35% in size
How it was run: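 cAMP accumulation in DRD2-HEK293 cells measured by HTRF after 1 h detection; compounds added 10 min before NKH477 (200nM […]) forskolin-analogue stimulation, 30 min at room temperature, with Ro20-1724 present at 0.1 mM final.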

Compound	Potency [1]	Potency [2]	outcome [3]	outcome [4]	Potency [5]	Potency [6]	Potency [7]	Potency [8]	Potency [9]	Potency [10]	Potency [11]	Potency [12]	Potency [13]	Potency [14]	Potency [15]	Potency [16]	Potency [17]	Potency [18]	Potency [19]	Potency [20]
CCN(CC)C(=O)Nc1ccc(OCC(O)CNC(C)(C)C)c(C(C)=O)c1 (stereo not given)	inactive	inactive	inactive	inactive	inactive	inactive	inactive	inactive	inactive	inactive	inactive	inactive	inactive	inactive	inactive	0.0473 µM (active)	inactive	–	–	–
CCCCN(CCCC)C(=O)N(CCCC)CCCC	61.1 µM (active)	inactive	inactive	inactive	inactive	inactive	inactive	inactive	inactive	inactive	inactive	–	inactive	–	inactive	inactive	inactive	inactive	inactive	inactive
CCOC(=O)CS	70.5 µM (active)	inactive	inactive	inactive	inactive	inactive	inactive	inactive	inactive	–	inactive	inactive	–	inactive	inactive	inactive	inactive	inactive	–	inactive
O=C(O)CC(C(=O)O)S(=O)(=O)O (stereo not given)	inactive	inactive	inactive	inactive	inactive	inactive	–	inactive	inactive	inactive	inactive	inactive	inactive	inactive	inactive	inactive	inactive	inactive	–	inactive
CCCC(=O)OC(=O)CCC	inactive	inactive	inactive	inactive	inactive	inactive	inactive	inactive	–	inactive	inactive	inactive	inactive	–	inactive	inactive	inactive	inactive	inactive	inactive
Cc1cc(O)ccc1N	54.8 µM (active)	inactive	inactive	inactive	inactive	inactive	–	inactive	–	–	inactive	inactive	inactive	–	inactive	inactive	inactive	inactive	inactive	–
Cc1cccc(C)n1	inactive	inactive	inactive	inactive	inactive	inactive	–	–	inactive	inactive	inactive	inactive	inactive	inactive	inactive	inactive	inactive	inactive	–	inactive
CC(C)(C)C(=O)/C=C/c1ccc(Cl)cc1	54.5 µM (active)	inactive	inactive	inactive	inactive	inactive	–	inactive	inactive	inactive	inactive	inactive	inactive	–	inactive	inactive	inactive	inactive	inactive	inactive
O=C1OC(OC(=O)c2cccnc2Nc2cccc(C(F)(F)F)c2)c2ccccc21 (stereo not given)	13.3 µM (active)	inactive	inactive	inactive	inactive	inactive	inactive	inactive	–	inactive	inactive	inactive	inactive	inactive	–	inactive	inactive	inactive	–	–
Oc1c(Br)cc(Br)c2cccnc12	0.841 µM (active)	inactive	inactive	inactive	inactive	inactive	inactive	inactive	–	inactive	inactive	inactive	inactive	–	inactive	inactive	inactive	inactive	–	inactive
CC(C)c1ccc2sc3ccccc3c(=O)c2c1	68.6 µM (active)	inactive	inactive	inactive	inactive	inactive	–	–	–	inactive	inactive	inactive	inactive	–	–	inactive	–	inactive	–	inactive
COc1ccc2c(c1OC)C(=O)O[C@@H]2[C@H]1c2c(cc3c(c2OC)OCO3)CCN1C	inactive	inactive	inactive	inactive	inactive	inactive	inactive	inactive	–	–	–	–	–	inactive	inactive	inactive	–	–	–	inactive
CCO[Si](CC)(OCC)OCC	inactive	inactive	inactive	inactive	inactive	inactive	–	inactive	–	inactive	inactive	inactive	inactive	inactive	inactive	–	inactive	inactive	inactive	–
O=C1OCCN1/N=C/c1ccc([N+](=O)[O-])o1	inactive	inactive	inactive	inactive	inactive	inactive	inactive	inactive	–	inactive	–	–	–	inactive	inactive	inactive	inactive	–	–	–
